Source: article PMC12670160, “A drug-repurposing screen of FDA- and EMA-approved drugs identifies two NF-κB inhibitors active against eumycetoma” (Journal of Antimicrobial Chemotherapy, 2025)
Counter-ions that a name gives are not always drawn. The campaign covered roughly 5,300 compounds. About 130 (2.5%) showed an effect of 50% or more. What follows is part of a selection rich in strong results, with near analogues and random picks from the rest.

System: M. mycetomatis strain mm55
Conditions: primary screen, metabolic activity vs growth control; 96 h, 2 µM; inhibitor

Compound	% viability [%]
CC(C)[C@H](N)C(=O)OCCOCn1cnc2c(=O)[nH]c(N)nc21 [ONC0004144, valacyclovir hydrochloride]	101.2
CCC(C)CC(C)CCCCCCCCC(=O)N[C@H]1C[C@@H](O)[C@@H](NCCN)NC(=O)[C@@H]2[C@@H](O)CCN2C(=O)[C@H]([C@H](O)CCN)NC(=O)[C@H]([C@@H](O)[C@H](O)c2ccc(O)cc2)NC(=O)[C@@H]2C[C@@H](O)CN2C(=O)[C@H]([C@@H](C)O)NC1=O (stereo partly drawn) [ONC0002201, caspofungin acetate]	69.7
CCCCCCc1ccc(O)cc1O [ONC0000355, hexylresorcinol]	72.69
C=CC(=O)N1CCCC(n2c(=O)n(-c3ccc(Oc4ccccc4)cc3)c3c(N)ncnc32)C1 (stereo not drawn) [ONC0004392, ono4059]	98.71
C[N+]1([O-])C2CCC1CC(OC(=O)C(CO)c1ccccc1)C2 (stereo not drawn) [ONC0004212, atropine oxide]	82.92
C[C@@H]1CC2C3CCC4=CC(=O)C=C[C@]4(C)[C@@]3(F)[C@@H](O)C[C@]2(C)[C@@]1(O)C(=O)CO (stereo partly shown) [ONC0000416, dexamethasone]	62.67
C[N+](C)(C)[C@@H](Cc1c[nH]c(=S)[nH]1)C(=O)O [ONC0003509, lergothioneine]	51.74
O=C(CCCCCCC(=O)NO)NO [ONC0001756, sbha]	85.39
CN(C)[C@@H]1C(=O)C(C(N)=O)C(=O)[C@@]2(O)C(=O)C3C(=O)c4c(O)ccc(Cl)c4[C@@H](O)[C@H]3C[C@@H]12 (stereo partly drawn) [ONC0000432, demeclocycline hydrochloride]	77.24
O=C(Oc1cccc2cccnc12)c1ccccc1 [ONC0003987, benzoxiquine]	75.23
O=C(O)[C@@H](c1ccc(OCc2ccc3ccccc3n2)cc1)C1CCCC1 [ONC0005557, veliflapon]	76.74
CCC(C/C=C/c1ccccc1)(c1ccccc1)N(C)CC1CC1 (stereo not drawn) [ONC0003075, igmesine]	61.21
c1ccc(-c2ccc(CNc3nc(-c4ccccn4)nnc3-c3ccccc3)cc2)cc1 [ONC0001674, ml228]	2.835
CNC(=O)ON(C(C)=O)C(=O)NC [ONC0003740, caracemide]	136.5
COc1cccc(/C=N/C=N/c2cccc(OC)c2)c1 [ONC0002505, dmeob]	75.27
c1ccc(NCc2ccc(CNc3ccccn3)cc2)nc1 [ONC0004550, wz 811]	63.57
COc1cc(O)c2c(c1)C(=O)c1cc(C)cc(O)c1C2=O [ONC0004501, rheochrysidin physcione]	41.39
CC(C(=O)O)c1ccc2c(c1)Cc1ccccc1-2 (stereo not shown) [ONC0003773, cicloprofen]	135.8
CCOC(=O)Nc1cc2c(c(N)n1)NC(c1ccccc1)=C(C)N2 [ONC0002128, mivobulin]	3.846

Compound	% viability [%]
O=C1Nc2c(ccc(Cl)c2Cl)C1=NO [ONC0002536, ns309]	65.12
Cc1ccc(NC2=CC(=O)c3sc(C)nc3C2=O)cc1 [ONC0003545, ryuvidine]	94.75
CCCCCCCCc1ccc(CCC(N)(CO)CO)cc1 [ONC0005159, fingolimod fty720 hcl]	130.1
O=C(O)COc1ccc(OCCNC[C@H](O)COc2ccccc2)cc1 [ONC0002275]	78.74
C=C1NCC[C@@H](C(=O)O)N1 [ONC0005375, ectoinezwitterion]	125.4
COc1ccc(C2Sc3ccccc3N(CCN(C)C)C(=O)C2OC(C)=O)cc1 (stereo not shown) [ONC0005348, diltiazem hydrochloride]	61.39
CC(=O)OCC1=C(C(=O)O)N2C(=O)[C@@H](N)[C@H]2SC1 [ONC0004514, 7aminocephalosporanic acid]	52.68
C1CCC(/N=C(\NC23CC4CC(CC(C4)C2)C3)N2CCOCC2)CC1 [ONC0002564, pnu37883]	92.95
CCN(CC)C(=O)Nc1ccc(OCC(O)CNC(C)(C)C)c(C(C)=O)c1 (stereo not drawn) [ONC0002160, celiprolol]	87.56
CCCCCCCCCCCC1=C(O)C(=O)C=C(O)C1=O [ONC0001079, embelin]	49.47
CC1(C)Oc2ccc(C#N)cc2[C@H](N(Cc2ncc[nH]2)c2ccc(Cl)cc2)[C@H]1O [ONC0001872, bms191095]	47.09
N#C/C(=C1/SC[C@@H](c2ccc(Cl)cc2Cl)S1)n1ccnc1 [Luliconazole]	0.7126
OCCCNc1cc(-c2ccnc(Nc3cccc(Cl)c3)n2)ccn1 [cgp60474]	9.09
COc1ccc(S(=O)(=O)Nc2cc(Cl)cc(Cl)c2OC)cc1N1CCNCC1 [ONC0000041, sb399885]	47.84
CC[C@@]1(C2O[C@@H](C3O[C@@](O)(CO)[C@H](C)C[C@@H]3C)C[C@@H]2C)CC[C@H]([C@]2(C)CC[C@]3(C[C@H](O)[C@@H](C)[C@@H]([C@@H](C)[C@@H](OC)[C@H](C)C(=O)O)O3)O2)O1 (stereo partly shown) [ONC0004087, monensin sodium]	133.1
Cc1ccc(C(C)C)c(OC=C2NCCN2)c1 [ONC0005561, tymazoline]	90.75
CC1=CC(=C(c2ccc(N)cc2)c2ccc(N)cc2)C=CC1=N [ONC0002809, basic fuchsin]	79.53
O=C(O)c1cc(/N=N/c2ccc(S(=O)(=O)Nc3ccccn3)cc2)ccc1O [ONC0000599, sulfasalazine]	109.1
